# Results from ChEMBL document CHEMBL2218924, “A broad activity screen in support of a chemogenomic map for kinase signalling research and drug discovery” (Biochem J, 2013).
# Experiments:
# [1] = biological target: Serine/threonine-protein kinase PAK 4 (Homo sapiens) (UniProt O96013); settings: at 1 µM
# [2] = biological target: Serine/threonine-protein kinase PAK 4 (Homo sapiens) (UniProt O96013); settings: at 10 µM
# [3] = biological target: Serine/threonine-protein kinase PAK 5 (Homo sapiens) (UniProt Q9P286); settings: at 1 µM
# [4] = biological target: Serine/threonine-protein kinase PAK 5 (Homo sapiens) (UniProt Q9P286); settings: at 10 µM
# [5] = biological target: Serine/threonine-protein kinase PAK 6 (Homo sapiens) (UniProt Q9NQU5); settings: at 1 µM
# [6] = biological target: Serine/threonine-protein kinase PAK 6 (Homo sapiens) (UniProt Q9NQU5); settings: at 10 µM
# [7] = biological target: PAS domain-containing serine/threonine-protein kinase (Homo sapiens) (UniProt Q96RG2); settings: at 10 µM
# [8] = biological target: Activated CDC42 kinase 1 (Homo sapiens) (UniProt Q07912); settings: at 1 µM
# [9] = biological target: Activated CDC42 kinase 1 (Homo sapiens) (UniProt Q07912); settings: at 10 µM
# [10] = biological target: ALK tyrosine kinase receptor (Homo sapiens) (UniProt Q9UM73); settings: at 1 µM
# [11] = biological target: ALK tyrosine kinase receptor (Homo sapiens) (UniProt Q9UM73); settings: at 10 µM
# [12] = biological target: T1, Activin receptor type-1B (Homo sapiens) (UniProt P36896); settings: at 1 µM
# T1 sequence (whole entry): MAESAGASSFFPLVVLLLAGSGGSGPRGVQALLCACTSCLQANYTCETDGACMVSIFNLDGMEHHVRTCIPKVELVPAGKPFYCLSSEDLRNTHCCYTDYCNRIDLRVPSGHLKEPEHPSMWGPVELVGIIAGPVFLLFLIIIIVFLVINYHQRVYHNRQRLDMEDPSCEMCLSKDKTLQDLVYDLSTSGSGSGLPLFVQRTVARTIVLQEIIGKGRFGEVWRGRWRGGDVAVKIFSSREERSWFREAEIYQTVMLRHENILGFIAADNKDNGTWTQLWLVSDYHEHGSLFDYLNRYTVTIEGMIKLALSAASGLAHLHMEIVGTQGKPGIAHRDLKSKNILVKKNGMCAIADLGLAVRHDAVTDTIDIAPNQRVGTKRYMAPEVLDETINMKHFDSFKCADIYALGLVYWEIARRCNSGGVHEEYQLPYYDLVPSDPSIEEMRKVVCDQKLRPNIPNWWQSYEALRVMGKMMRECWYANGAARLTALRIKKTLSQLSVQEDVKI
# [13] = biological target: T1, Activin receptor type-1B (Homo sapiens); settings: at 10 µM
# [14] = biological target: T2, AMP-activated protein kinase (AMPK) alpha-1/beta-1/gamma-1 (Homo sapiens) (UniProt P54619+Q9Y478+Q13131); settings: at 1 µM
# [15] = biological target: T2, AMP-activated protein kinase (AMPK) alpha-1/beta-1/gamma-1 (Homo sapiens); settings: at 10 µM
# [16] = biological target: T3, AMP-activated protein kinase, AMPK (Homo sapiens) (UniProt P54646+O43741+P54619+Q9UGJ0+Q9Y478+Q13131+Q9UGI9); settings: at 1 µM
# [17] = biological target: T3, AMP-activated protein kinase, AMPK (Homo sapiens); settings: at 10 µM
# [18] = biological target: T4, NUAK family SNF1-like kinase 1 (Homo sapiens) (UniProt O60285); settings: at 1 µM
# T4 sequence (whole entry): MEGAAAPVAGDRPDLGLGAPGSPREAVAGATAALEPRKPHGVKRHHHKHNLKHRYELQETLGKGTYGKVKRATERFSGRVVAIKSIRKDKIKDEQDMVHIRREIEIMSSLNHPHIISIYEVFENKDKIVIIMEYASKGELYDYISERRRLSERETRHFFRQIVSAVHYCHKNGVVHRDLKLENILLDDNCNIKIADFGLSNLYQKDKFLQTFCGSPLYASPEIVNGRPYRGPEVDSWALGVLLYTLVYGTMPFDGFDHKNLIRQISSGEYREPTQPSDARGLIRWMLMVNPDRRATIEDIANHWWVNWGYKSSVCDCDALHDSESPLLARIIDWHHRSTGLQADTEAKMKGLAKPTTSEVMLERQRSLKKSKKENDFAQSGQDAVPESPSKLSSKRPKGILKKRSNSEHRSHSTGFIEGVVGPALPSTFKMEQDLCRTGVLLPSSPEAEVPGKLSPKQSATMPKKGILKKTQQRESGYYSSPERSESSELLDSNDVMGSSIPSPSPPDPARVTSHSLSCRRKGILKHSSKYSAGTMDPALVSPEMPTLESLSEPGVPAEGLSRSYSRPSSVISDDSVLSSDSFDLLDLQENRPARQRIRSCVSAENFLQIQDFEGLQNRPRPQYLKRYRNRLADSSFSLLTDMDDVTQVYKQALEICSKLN
# [19] = biological target: T4, NUAK family SNF1-like kinase 1 (Homo sapiens); settings: at 10 µM
# [20] = biological target: T5, Mitogen-activated protein kinase kinase kinase 5 (Homo sapiens) (UniProt Q99683); settings: at 1 µM
# T5 sequence (whole entry): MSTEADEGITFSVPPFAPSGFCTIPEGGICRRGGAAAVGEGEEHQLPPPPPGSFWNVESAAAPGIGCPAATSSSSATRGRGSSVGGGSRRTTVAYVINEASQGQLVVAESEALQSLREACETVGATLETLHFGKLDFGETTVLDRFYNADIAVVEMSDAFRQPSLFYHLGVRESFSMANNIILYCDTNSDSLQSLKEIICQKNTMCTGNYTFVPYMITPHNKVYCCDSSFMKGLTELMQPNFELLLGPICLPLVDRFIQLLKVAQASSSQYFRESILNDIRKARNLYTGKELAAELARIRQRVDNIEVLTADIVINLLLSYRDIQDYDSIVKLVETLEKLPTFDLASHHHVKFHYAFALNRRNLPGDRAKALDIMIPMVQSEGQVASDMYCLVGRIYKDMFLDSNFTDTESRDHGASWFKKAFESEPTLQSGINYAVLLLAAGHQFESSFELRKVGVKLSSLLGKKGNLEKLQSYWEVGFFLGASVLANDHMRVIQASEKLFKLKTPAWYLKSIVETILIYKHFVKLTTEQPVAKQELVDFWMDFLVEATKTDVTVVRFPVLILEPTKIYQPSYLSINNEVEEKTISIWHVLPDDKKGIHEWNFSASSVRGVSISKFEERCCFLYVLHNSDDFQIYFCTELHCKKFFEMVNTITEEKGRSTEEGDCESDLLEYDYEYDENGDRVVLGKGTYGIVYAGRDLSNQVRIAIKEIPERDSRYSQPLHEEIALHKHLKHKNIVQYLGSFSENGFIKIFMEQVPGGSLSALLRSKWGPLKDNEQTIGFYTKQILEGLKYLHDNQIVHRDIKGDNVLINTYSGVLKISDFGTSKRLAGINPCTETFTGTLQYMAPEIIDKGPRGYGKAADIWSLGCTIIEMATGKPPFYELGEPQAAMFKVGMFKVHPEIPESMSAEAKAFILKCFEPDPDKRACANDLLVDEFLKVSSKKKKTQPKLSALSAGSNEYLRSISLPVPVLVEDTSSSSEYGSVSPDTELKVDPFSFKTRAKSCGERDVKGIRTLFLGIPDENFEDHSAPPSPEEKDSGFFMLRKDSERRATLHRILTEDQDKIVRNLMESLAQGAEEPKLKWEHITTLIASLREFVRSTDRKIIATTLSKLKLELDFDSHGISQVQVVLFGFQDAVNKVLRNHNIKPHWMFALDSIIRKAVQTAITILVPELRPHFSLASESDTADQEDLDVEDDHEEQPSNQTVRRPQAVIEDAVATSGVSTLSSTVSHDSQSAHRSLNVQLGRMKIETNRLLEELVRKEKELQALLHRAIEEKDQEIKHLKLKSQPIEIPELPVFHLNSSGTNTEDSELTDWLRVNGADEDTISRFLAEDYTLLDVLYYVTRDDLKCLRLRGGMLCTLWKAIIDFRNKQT
# T2 sequence (P54619 whole entry): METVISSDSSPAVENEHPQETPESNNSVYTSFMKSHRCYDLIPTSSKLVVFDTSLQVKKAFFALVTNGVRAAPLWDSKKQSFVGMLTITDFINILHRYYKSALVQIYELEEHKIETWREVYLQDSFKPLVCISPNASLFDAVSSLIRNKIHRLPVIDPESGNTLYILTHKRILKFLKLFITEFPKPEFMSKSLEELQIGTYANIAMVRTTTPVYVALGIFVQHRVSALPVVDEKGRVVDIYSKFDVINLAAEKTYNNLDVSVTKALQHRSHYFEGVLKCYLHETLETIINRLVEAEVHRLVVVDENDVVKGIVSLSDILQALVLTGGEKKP
# T2 sequence (Q13131 whole entry partner): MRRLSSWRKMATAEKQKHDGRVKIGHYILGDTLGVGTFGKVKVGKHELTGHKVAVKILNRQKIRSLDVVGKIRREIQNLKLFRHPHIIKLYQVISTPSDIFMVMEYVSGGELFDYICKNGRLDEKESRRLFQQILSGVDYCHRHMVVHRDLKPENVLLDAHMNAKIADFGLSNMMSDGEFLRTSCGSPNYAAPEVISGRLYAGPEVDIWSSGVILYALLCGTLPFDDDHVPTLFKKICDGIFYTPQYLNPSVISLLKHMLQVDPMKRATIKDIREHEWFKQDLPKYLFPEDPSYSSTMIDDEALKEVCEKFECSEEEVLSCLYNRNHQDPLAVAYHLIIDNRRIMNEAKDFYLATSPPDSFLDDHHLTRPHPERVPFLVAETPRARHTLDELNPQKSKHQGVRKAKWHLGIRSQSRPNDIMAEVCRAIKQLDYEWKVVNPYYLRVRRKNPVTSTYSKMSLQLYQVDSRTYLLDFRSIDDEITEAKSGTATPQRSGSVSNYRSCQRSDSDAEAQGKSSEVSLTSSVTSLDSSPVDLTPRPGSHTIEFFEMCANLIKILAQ
# T2 sequence (Q9Y478 2-270 partner limits assumed): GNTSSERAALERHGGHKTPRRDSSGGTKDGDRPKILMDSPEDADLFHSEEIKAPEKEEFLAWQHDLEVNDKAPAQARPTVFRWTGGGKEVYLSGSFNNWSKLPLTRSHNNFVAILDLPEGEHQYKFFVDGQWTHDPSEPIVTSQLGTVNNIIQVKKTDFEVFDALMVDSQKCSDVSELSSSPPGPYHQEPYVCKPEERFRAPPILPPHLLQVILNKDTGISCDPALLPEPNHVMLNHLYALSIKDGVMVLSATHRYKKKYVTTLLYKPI
# Serine/threonine-protein kinase PAK 5 (Homo sapiens), sequence (Q9P286 whole entry, looked up): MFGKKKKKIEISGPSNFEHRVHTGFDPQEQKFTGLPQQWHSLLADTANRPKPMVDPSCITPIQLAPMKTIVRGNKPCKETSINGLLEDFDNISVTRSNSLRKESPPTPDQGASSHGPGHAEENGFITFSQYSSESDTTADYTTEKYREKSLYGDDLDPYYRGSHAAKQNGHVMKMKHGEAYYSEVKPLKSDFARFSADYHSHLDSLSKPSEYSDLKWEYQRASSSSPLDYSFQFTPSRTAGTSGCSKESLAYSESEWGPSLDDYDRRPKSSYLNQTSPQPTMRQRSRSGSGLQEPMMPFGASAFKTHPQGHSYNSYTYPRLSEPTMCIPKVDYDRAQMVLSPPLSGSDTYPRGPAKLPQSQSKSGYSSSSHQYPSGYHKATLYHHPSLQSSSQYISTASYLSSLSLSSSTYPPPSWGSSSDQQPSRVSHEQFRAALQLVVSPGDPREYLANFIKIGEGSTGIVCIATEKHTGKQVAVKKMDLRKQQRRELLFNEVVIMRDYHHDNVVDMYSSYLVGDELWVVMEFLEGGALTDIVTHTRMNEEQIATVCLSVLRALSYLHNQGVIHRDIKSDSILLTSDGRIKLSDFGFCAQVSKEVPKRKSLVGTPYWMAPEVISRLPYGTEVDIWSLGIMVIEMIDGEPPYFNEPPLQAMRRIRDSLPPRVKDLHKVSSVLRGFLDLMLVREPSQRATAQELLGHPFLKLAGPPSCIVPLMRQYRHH
# Serine/threonine-protein kinase PAK 6 (Homo sapiens), sequence (Q9NQU5 whole entry, looked up, the tested form may be a part): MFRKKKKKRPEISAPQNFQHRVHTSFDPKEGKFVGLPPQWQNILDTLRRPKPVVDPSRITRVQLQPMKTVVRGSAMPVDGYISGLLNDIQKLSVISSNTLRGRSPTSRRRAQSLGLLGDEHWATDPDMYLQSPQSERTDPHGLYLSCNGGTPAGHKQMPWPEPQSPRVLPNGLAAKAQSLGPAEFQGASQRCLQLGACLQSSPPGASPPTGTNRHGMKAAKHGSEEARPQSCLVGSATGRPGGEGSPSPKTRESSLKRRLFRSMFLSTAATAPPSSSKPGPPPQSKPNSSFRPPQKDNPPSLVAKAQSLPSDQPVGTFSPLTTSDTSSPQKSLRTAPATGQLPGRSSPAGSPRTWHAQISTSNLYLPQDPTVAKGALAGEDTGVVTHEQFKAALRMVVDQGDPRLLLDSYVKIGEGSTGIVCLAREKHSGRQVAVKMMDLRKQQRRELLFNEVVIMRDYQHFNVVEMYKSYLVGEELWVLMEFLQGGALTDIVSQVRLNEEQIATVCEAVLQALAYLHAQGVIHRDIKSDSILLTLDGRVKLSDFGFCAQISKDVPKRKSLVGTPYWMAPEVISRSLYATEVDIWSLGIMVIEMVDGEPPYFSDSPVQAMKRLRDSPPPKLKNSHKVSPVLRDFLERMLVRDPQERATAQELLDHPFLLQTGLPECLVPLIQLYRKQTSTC
# PAS domain-containing serine/threonine-protein kinase (Homo sapiens), sequence (Q96RG2 whole entry, the tested form may be a part): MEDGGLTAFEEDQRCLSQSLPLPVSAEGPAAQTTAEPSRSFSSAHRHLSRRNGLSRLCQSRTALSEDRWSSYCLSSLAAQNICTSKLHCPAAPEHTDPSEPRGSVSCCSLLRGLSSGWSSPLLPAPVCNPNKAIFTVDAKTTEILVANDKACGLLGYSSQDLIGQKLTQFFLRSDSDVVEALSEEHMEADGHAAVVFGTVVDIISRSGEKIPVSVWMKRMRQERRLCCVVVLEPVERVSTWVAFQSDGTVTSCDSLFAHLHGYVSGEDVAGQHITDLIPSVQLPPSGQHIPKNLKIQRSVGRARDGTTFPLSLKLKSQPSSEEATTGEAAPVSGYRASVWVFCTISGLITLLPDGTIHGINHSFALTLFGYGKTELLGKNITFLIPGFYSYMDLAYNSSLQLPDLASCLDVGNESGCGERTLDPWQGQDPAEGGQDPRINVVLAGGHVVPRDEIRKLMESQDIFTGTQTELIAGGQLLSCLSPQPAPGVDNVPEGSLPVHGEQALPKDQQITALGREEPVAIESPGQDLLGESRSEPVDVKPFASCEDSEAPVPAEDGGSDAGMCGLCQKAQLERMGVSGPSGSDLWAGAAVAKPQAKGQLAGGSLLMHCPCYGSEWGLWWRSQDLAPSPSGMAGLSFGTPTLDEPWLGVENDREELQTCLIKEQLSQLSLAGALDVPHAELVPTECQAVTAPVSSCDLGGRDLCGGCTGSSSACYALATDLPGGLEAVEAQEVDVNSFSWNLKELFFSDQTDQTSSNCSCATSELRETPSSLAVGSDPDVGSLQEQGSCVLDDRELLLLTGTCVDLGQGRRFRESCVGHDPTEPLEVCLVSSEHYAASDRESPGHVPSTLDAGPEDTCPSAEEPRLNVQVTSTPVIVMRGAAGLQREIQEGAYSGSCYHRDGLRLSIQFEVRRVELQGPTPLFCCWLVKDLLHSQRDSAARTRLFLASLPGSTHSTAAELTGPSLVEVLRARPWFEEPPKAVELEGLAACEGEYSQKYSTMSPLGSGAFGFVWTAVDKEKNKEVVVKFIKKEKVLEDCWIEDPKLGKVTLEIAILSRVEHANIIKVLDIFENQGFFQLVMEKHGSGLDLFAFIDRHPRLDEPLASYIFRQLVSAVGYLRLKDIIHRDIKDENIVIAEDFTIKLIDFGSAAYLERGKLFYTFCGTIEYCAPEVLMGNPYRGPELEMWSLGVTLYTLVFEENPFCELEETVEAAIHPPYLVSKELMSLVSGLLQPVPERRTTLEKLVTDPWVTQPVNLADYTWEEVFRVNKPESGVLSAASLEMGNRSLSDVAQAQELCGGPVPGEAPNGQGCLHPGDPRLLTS
# Activated CDC42 kinase 1 (Homo sapiens), sequence (Q07912 whole entry, looked up): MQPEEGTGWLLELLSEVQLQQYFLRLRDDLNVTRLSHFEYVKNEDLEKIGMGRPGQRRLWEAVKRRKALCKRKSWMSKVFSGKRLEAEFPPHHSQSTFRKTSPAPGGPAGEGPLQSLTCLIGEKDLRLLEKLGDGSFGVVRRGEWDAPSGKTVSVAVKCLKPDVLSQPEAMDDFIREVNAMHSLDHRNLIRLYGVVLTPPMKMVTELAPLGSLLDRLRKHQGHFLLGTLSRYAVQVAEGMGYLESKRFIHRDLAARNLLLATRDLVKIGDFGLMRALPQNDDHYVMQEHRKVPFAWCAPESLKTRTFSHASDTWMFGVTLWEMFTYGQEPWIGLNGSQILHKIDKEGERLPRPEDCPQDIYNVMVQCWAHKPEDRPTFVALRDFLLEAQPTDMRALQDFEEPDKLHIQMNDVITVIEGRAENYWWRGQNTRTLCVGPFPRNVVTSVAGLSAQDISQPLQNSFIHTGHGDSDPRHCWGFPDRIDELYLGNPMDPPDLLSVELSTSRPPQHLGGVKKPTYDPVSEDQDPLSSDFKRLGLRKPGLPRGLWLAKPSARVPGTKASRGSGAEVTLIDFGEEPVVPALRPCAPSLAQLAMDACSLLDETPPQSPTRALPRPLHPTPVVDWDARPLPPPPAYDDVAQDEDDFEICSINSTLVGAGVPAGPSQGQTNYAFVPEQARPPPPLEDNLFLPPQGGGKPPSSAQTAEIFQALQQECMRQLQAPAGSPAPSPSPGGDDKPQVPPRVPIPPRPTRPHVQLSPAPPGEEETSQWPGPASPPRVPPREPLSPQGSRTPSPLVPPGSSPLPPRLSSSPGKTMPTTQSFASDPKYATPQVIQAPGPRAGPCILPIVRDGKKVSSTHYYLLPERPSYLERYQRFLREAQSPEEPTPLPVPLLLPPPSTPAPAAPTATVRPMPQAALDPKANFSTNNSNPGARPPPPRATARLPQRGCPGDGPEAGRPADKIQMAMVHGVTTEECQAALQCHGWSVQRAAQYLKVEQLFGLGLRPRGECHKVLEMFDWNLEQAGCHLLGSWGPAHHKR
Compound,residual activity [1] [%],residual activity [2] [%],residual activity [3] [%],residual activity [4] [%],residual activity [5] [%],residual activity [6] [%],residual activity [7] [%],residual activity [8] [%],residual activity [9] [%],residual activity [10] [%],residual activity [11] [%],residual activity [12] [%],residual activity [13] [%],residual activity [14] [%],residual activity [15] [%],residual activity [16] [%],residual activity [17] [%],residual activity [18] [%],residual activity [19] [%],residual activity [20] [%]
CC(=O)O/N=C1\C(=C2\C(=O)Nc3cc(Br)ccc32)Nc2ccccc21,100,67,88,63,89,67,108,48,15,58,40,100,119,60,9,46,11,56,19,92
CC#CC(=O)Nc1cc2c(Nc3ccc(F)c(Cl)c3)ncnc2cn1,99,91,104,107,102,96,99,86,71,81,81,137,99,99,84,79,74,95,86,104
NC(=O)c1ccc2[nH]c(-c3ccc(Oc4ccc(Cl)cc4)cc3)nc2c1,97,92,99,113,110,103,123,77,61,75,87,111,97,72,32,71,40,98,85,80
COc1ccc(CNc2nc(N(CCO)CCO)nc3c2ncn3C(C)C)cc1,89,56,95,66,87,63,129,70,51,80,61,97,118,97,80,86,88,107,77,95
COc1ccc(S(=O)(=O)N(CCO)c2ccccc2CN(C)C/C=C/c2ccc(Cl)cc2)cc1,94,93,100,77,105,64,87,68,60,68,59,96,102,104,76,99,74,100,75,94
CO[C@H]1[C@@H](OC)C[C@H](C)[C@@H](OC)C2=CC(=O)C=C(NC(=O)/C(C)=C/C=C/[C@H](OC)[C@@H](OC(N)=O)/C(C)=C/[C@@H]1C)C2=O,106,92,92,64,99,84,59,92,72,71,50,112,112,94,78,92,78,93,94,88
